Compound activity deposited in PubChem by National Center for Advancing Translational Sciences (NCATS).
HT1080 IDH1KD tx: qHTS for induction of synthetic lethality in tumor cells producing 2HG: qHTS for the HT-1080-IDH1KD cell line; 360,000 tested, 2% active; HT-1080 IDH1 knockdown viability, ATP luminescence, 48 h; Potency, µM (titrated, usually from 46.1 µM), inactives show top-dose activity, negative = toxicity, actives largely listed as cytotoxic; AID 686971, 2013;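 note: potency is the fitted concentration of half-maximal effect; 0% = DMSO wells and -100% = cell-free medium wells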
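% activity derives from luminescence (CellTiter-Glo), normalised to DMSO and no-cell wells. HT-1080-IDH1KD cells, 750/well, had 48 h compound exposure at 37 °C.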
HT1080-NT tox: qHTS for induction of synthetic lethality in tumor cells producing 2HG: qHTS for the HT-1080-NT fibrosarcoma cell line; HT-1080-NT fibrosarcoma viability, CellTiter-Glo ATP luminescence, 48 h; Potency, µM (doses to about 46.1 µM), without a hit: at the highest dose activity, negative = less viability, usual class: cytotoxic; 360,000 tested, 1.6% active; AID 686970, 2013;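 note: NT is the 2HG producing partner of a matched IDH1 knockdown line; potency is the fitted concentration of half-maximal effect; 0% = DMSO-treated cells and -100% = media-only wells without cells; nearly all actives have a fitted effect of over 55% in size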
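Viability of the 2HG-overproducing fibrosarcoma line after 48 hours of compound exposure at 37 degrees C was determined by luminescence with CellTiter-Glo, and concentration-effect curves were then fitted and categorized.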
TDP1 cell noCPT: qHTS for Inhibitors of human tyrosyl-DNA phosphodiesterase 1 (TDP1): qHTS in cells in absence of CPT | Potency, µM (series often up to 46.2 µM), inactives show at the highest dose activity change, negative = growth inhibition, most hits filed as inhibitors | DT40 Tdp1-/- hTDP1 cells, no CPT, ATP luminescence, 48 h | 420,000 tested, 15% active; note: potency is the fitted concentration of half-maximal effect; nearly all actives have a fitted effect of over 55% in size
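Chicken DT40 Tdp1-/- cells stably complemented with human TDP1 were seeded at 400 cells/well with DMSO in place of 20 nM camptothecin. After compound pinning, cells grew at least 48 hr at 37 °C; viability read by CellTiter-Glo luminescence.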
DT40 TDP1 CPT: qHTS for Inhibitors of human tyrosyl-DNA phosphodiesterase 1 (TDP1): qHTS in cells in presence of CPT. AID 686979, 2013. Potency, µM (highest dose often 46.2 µM), for inactives: at the highest dose activity change, negative = growth inhibition, most hits filed as inhibitors. 420,000 tested, 12% active. chicken DT40 Tdp1-/-;hTDP1 cells + 20 nM CPT, ATP luminescence, 48 h; note: potency is the fitted concentration of half-maximal effect; nearly all actives have a fitted effect of over 55% in size
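Chicken DT40 Tdp1-/- cells complemented with human TDP1, 400 cells/well, exposed to compounds plus 20 nM camptothecin for at least 48 h at 37 C; viability read as ATP content by CellTiter-Glo luminescence.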
IL1B secr inh: qHTS for Inhibitors of Inflammasome Signaling: IL-1-beta AlphaLISA Primary Screen. 360,000 tested, 4.7% active. activity change, % at 57.5 µM. THP-1 LPS/ATP IL-1B secretion, AlphaLISA, 16 h; stronger effect = lower value; in the data active = activity change below about -50%; inconclusive = mostly about -30% to -49%
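Secreted IL-1B measured by AlphaLISA bead assay after 16 h compound exposure of THP-1 cells; compounds (final up to 57.5 uM) added 1 h before LPS (250 ng/mL) and ATP (1.25 mM) stimulation; lower signal means less secretion.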
Starred values were filed as active, the others as inactive; ? = inconclusive; . = no result given; ! = repeats disagree; [ ] = another dose, or the depositor's remark. Most compounds without a hit are left out; they make up all but 19% or so of the library. Unless noted, calls come from the whole dose curve; as a rule, active = well fitted curve in the direction sought with a large enough effect; inconclusive = small, poorly fitted or top-dose-only effect, or another doubt; inactive = no such curve, though single readings can be large; an effect the other way counts as inactive or inconclusive. Unless noted, % is set by controls: 0 for no effect and ±100 for the full control effect.

SMILES	HT1080 IDH1KD tx	HT1080-NT tox	TDP1 cell noCPT	DT40 TDP1 CPT	IL1B secr inh
COc1ccc(-c2nnc3n2N(C(C)=O)C(c2ccc(Cl)c(Cl)c2)=C(C(C)=O)S3)cc1	.	.	4.1µM*	3.3µM*	.
Cc1ccc(S(=O)(=O)N(C)C[C@H]2Oc3c(NC(=O)Nc4cccc5ccccc45)cccc3C(=O)N([C@@H](C)CO)C[C@@H]2C)cc1	?	-24%	?	16µM*	?
O=C(Cc1cccc(C(F)(F)F)c1)N1CCN(CC(=O)N2CCCC2)CC1	-3%	-4%	0%	0%	17
CN(Cc1ccc(OC(F)F)cc1)C(=O)c1ccccc1Sc1ccccc1C#N	-1%	-5%	?	?	?
Cc1c(C(=O)N2CCC(Cc3ccccc3)CC2)sc2ncnc(N3CCC(C)CC3)c12	9%	14%	?	21µM*	-2
CCCCn1c(=O)c(C(=O)Nc2cnccn2)c(O)c2ccccc21	-28%	-19%	5.2µM*	2.9µM*	0
CCOC(=O)c1c(NC(=O)C(c2ccccc2)c2ccccc2)sc2c1C1CCN2CC1	-1%	-24%	23µM*	21µM*	-19
Cc1ccsc1-c1nc(CSCC(=O)N2CCC3(CC2)OCCO3)c(C)o1	-11%	0%	16µM*	23µM*	-27
Cc1cc(N(CCCl)CCCl)ccc1C=NNC(=O)c1cccnc1	-9%	2%	?	10µM*	0
ClCCN(CCCl)c1ccc(/C=C/c2ccnc3ccccc23)cc1	.	.	3.5µM*	4µM*	.
Cc1csc(NC(=O)C(Cl)c2ccccc2)n1 (centres undefined) (tested in a mixture with another compound)	0%	-4%	?	?	-21
CCOc1cc2c(cc1OCC)-n1cccc1C(c1ccc(OC)c(O)c1)NC2 (centres undefined)	-3%	-21%	18µM*	?	?
c1cnc(N2CCC3(CCNCC3)CC2)nc1	.	.	23µM*	?	.
CCOC(=O)CC(SP(=S)(OC)OC)C(=O)OCC (centres undefined)	.	.	4.3µM*!	0.022µM*!	.
CC1CC2CC(=O)C3CCCN4CCCC2[C@]34C1 (some centres undefined)	.	.	-2%	6%	.
CC(C)(C)c1nc(N2CCN(C(=O)c3ccco3)CC2)c2nnn(Cc3ccccc3Cl)c2n1	-2%	-1%	21µM*	?	-9
CCNc1nc(Cl)nc(NC(C)C)n1	3%	-1%	0%	25%	-11
CCc1ccc(C2C(C(=O)Nc3ccccc3OC)=C(C)Nc3nc(SCc4ccccc4)nn32)cc1 (centres undefined)	.	.	3.7µM*	4.1µM*	.
[S]=[Sb](=[S])[S][Sb](=[S])=[S]	.	.	0%	5%	.
O=C(O)CCCO	.	.	-22%[92.5 µM]	16%[92.5 µM]	.
CC(Sc1ncnc2sccc12)C(=O)Nc1ccc(S(=O)(=O)N2CCOCC2)cc1 (centres undefined)	-2%	-5%	-33%	?	15
COC1=C(C)C(=O)C2=C(C1=O)C(CO)N1C(C#N)C3CC4C(C1C2N1CCOC41)N3C (centres undefined)	0.65µM*	-17%	0.15µM*	0.052µM*	-103*
CCCCCn1c(=O)c(C(=O)Nc2ncccc2C)c(O)c2ccccc21	21µM*	18µM*	?	?	4
CCSc1cc(C2C(C#N)=C(N)Oc3n[nH]c(C)c32)c(C)o1 (centres undefined)	?	?	16µM*	?	-97*
N[C@@H](CCP(=O)(O)O)C(=O)O	.	.	1%	2%	.
Cc1[nH]nc2ccc(-c3cncc(OC[C@@H](N)Cc4c[nH]c5ccccc45)c3)cc12	10µM*	18µM*	0.58µM*	0.58µM*	-104*
